# Reference: PubChem BioAssay AID1159580 (chemical genetic matrix, 2015)
# Hit rate of the full screen: of about 5,500 compounds, about 2,000 (36%) were called active. Roughly 18% stayed inconclusive and do not appear here. The list shows a part of the results. A number with no mark means an inactive call. No stated cut-off is given here; in the data, active means normalized growth mostly below about 0.91 (no sharp cut-off); inconclusive means no clear call, values can overlap the other calls; inactive means mostly above about 0.92.
# Assay: chemical genetic growth profiling, strain panel (AID 1159580);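 further: tested at 20 µM; growth read once vehicle control cultures reached saturation at 30 °C; 1 = growth at the plate median or of vehicle wells; lower values mean less growth of the strain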
# Settings: growth OD
smiles,measurement,setting,value
Cc1cc(O)ccc1Cl,normalized growth,"S. cerevisiae deletion strains, locus YKL009W, strain mrt4, hits give low values",0.979
same,normalized growth,"S. cerevisiae deletion strains, locus YKL068W, hits give low values",1
same,normalized growth,"S. cerevisiae deletion strains, locus YKL085W, strain MDH1 (second series), hits give low values",0.998
same,normalized growth,"S. cerevisiae deletion strains, locus YKL085W, strain MDH1, hits give low values",0.998
same,normalized growth,"S. cerevisiae deletion strains, locus YKL160W, strain elf1, hits give low values",1.02
same,normalized growth,"S. cerevisiae deletion strains, locus YKR001C, strain vps1, hits give low values",0.937
same,normalized growth,"S. cerevisiae deletion strains, locus YKR026C, strain gcn3, hits give low values",1.01
same,normalized growth,"S. cerevisiae deletion strains, locus YKR091W, strain srl3, hits give low values",1.03
same,normalized growth,"S. cerevisiae deletion strains, locus YLL001W, strain dnm1, hits give low values",0.992
same,normalized growth,"S. cerevisiae deletion strains, locus YLL026W, hits give low values",0.987
same,normalized growth,"S. cerevisiae deletion strains, locus YLL041C, strain sdh2, hits give low values",1
same,normalized growth,"S. cerevisiae deletion strains, locus YLR027C, strain aat2, hits give low values",1
same,normalized growth,"S. cerevisiae deletion strains, locus YLR039C, strain RIC1, hits give low values",0.874
same,normalized growth,"S. cerevisiae deletion strains, locus YLR058C, strain SHM2, hits give low values",1.02
same,normalized growth,"S. cerevisiae deletion strains, locus YLR102C, strain apc9, hits give low values",1
same,normalized growth,"S. cerevisiae deletion strains, locus YLR113W, strain HOG1, hits give low values",0.965
same,normalized growth,"S. cerevisiae deletion strains, locus YLR221C, strain rsa3, hits give low values",0.994
same,normalized growth,"S. cerevisiae deletion strains, locus YLR258W, strain gsy2, hits give low values",1.01
same,normalized growth,"S. cerevisiae deletion strains, locus YLR262C, strain YPT6 (second series), hits give low values",0.814 (active)
same,normalized growth,"S. cerevisiae deletion strains, locus YLR262C, strain YPT6, hits give low values",0.904
same,normalized growth,"S. cerevisiae deletion strains, locus YLR268W, strain sec22, hits give low values",0.991
same,normalized growth,"S. cerevisiae deletion strains, locus YLR320W, strain mms22, hits give low values",0.959
same,normalized growth,"S. cerevisiae deletion strains, locus YLR330W, strain CHS5, hits give low values",1
same,normalized growth,"S. cerevisiae deletion strains, locus YLR342W, strain FKS1 (second series), hits give low values",0.986
same,normalized growth,"S. cerevisiae deletion strains, locus YLR342W, strain FKS1, hits give low values",0.982
same,normalized growth,"S. cerevisiae deletion strains, locus YLR357W, strain rsc2, hits give low values",1.08
same,normalized growth,"S. cerevisiae deletion strains, locus YLR370C, strain arc18, hits give low values",1.01
same,normalized growth,"S. cerevisiae deletion strains, locus YLR371W, strain rom2, hits give low values",1
same,normalized growth,"S. cerevisiae deletion strains, locus YLR384C, strain iki3, hits give low values",0.993
same,normalized growth,"S. cerevisiae deletion strains, locus YLR418C, strain cdc73, hits give low values",1.02
same,normalized growth,"S. cerevisiae deletion strains, locus YML016C, strain PPZ1, hits give low values",1
same,normalized growth,"S. cerevisiae deletion strains, locus YML032C, strain rad52, hits give low values",0.981
same,normalized growth,"S. cerevisiae deletion strains, locus YML120C, strain ndi1, hits give low values",1
same,normalized growth,"S. cerevisiae deletion strains, locus YML124C, strain tub3, hits give low values",0.994
same,normalized growth,"S. cerevisiae deletion strains, locus YMR058W, strain fet3, hits give low values",0.965
same,normalized growth,"S. cerevisiae deletion strains, locus YMR078C, strain ctf18, hits give low values",1.01
same,normalized growth,"S. cerevisiae deletion strains, locus YMR125W, strain sto1, hits give low values",1.13 [resistant] (active)
same,normalized growth,"S. cerevisiae deletion strains, locus YMR129W, hits give low values",1.02
same,normalized growth,"S. cerevisiae deletion strains, locus YMR205C, strain PFK2, hits give low values",0.987
same,normalized growth,"S. cerevisiae deletion strains, locus YMR223W, strain ubp8, hits give low values",1.01
same,normalized growth,"S. cerevisiae deletion strains, locus YMR231W, strain pep5, hits give low values",1.02
same,normalized growth,"S. cerevisiae deletion strains, locus YMR263W, strain SAP30, hits give low values",1.02
same,normalized growth,"S. cerevisiae deletion strains, locus YMR307W, strain GAS1, hits give low values",0.957
same,normalized growth,"S. cerevisiae deletion strains, locus YNL067W, strain RPL9B, hits give low values",1.02
same,normalized growth,"S. cerevisiae deletion strains, locus YNL071W, strain lat1, hits give low values",1.01
same,normalized growth,"S. cerevisiae deletion strains, locus YNL153C, strain GIM3, hits give low values",1.03
same,normalized growth,"S. cerevisiae deletion strains, locus YNL183C, strain NPR1, hits give low values",0.896
same,normalized growth,"S. cerevisiae deletion strains, locus YNL209W, strain ssb2, hits give low values",1
same,normalized growth,"S. cerevisiae deletion strains, locus YNL233W, strain BNI4, hits give low values",1.01
same,normalized growth,"S. cerevisiae deletion strains, locus YNL248C, strain rpa49, hits give low values",1.02
same,normalized growth,"S. cerevisiae deletion strains, locus YNL250W, strain rad50, hits give low values",0.996
same,normalized growth,"S. cerevisiae deletion strains, locus YNL271C, strain bni1, hits give low values",1.01
same,normalized growth,"S. cerevisiae deletion strains, locus YNL298W, strain CLA4, hits give low values",0.95
same,normalized growth,"S. cerevisiae deletion strains, locus YNL307C, strain MCK1, hits give low values",1
same,normalized growth,"S. cerevisiae deletion strains, locus YNL322C, strain KRE1 (second series), hits give low values",1.06
same,normalized growth,"S. cerevisiae deletion strains, locus YNL322C, strain KRE1, hits give low values",0.999
same,normalized growth,"S. cerevisiae deletion strains, locus YNR049C, strain mso1, hits give low values",0.999
same,normalized growth,"S. cerevisiae deletion strains, locus YNR052C, strain pop2, hits give low values",1
same,normalized growth,"S. cerevisiae deletion strains, locus YOL012C, strain htz1",1.23
same,normalized growth,"S. cerevisiae deletion strains, locus YOL147C, strain pex11, hits give low values",0.997
same,normalized growth,"S. cerevisiae deletion strains, locus YOR001W, strain rrp6, hits give low values",0.991
same,normalized growth,"S. cerevisiae deletion strains, locus YOR061W, strain CKA2, hits give low values",0.999
same,normalized growth,"S. cerevisiae deletion strains, locus YOR069W, strain VPS5, hits give low values",1.01
same,normalized growth,"S. cerevisiae deletion strains, locus YOR070C, strain gyp1, hits give low values",0.993
same,normalized growth,"S. cerevisiae deletion strains, locus YOR080W, strain dia2, hits give low values",1.02
same,normalized growth,"S. cerevisiae deletion strains, locus YOR083W, strain WHI5, hits give low values",0.936
same,normalized growth,"S. cerevisiae deletion strains, locus YOR106W, strain vam3, hits give low values",0.976
same,normalized growth,"S. cerevisiae deletion strains, locus YOR136W, strain idh2, hits give low values",0.999
same,normalized growth,"S. cerevisiae deletion strains, locus YOR144C, strain elg1, hits give low values",1
same,normalized growth,"S. cerevisiae deletion strains, locus YOR184W, strain ser1, hits give low values",0.982
same,normalized growth,"S. cerevisiae deletion strains, locus YOR231W, strain MKK1, hits give low values",0.937
same,normalized growth,"S. cerevisiae deletion strains, locus YOR265W, strain rbl2, hits give low values",1.01
same,normalized growth,"S. cerevisiae deletion strains, locus YOR270C, strain vph1, hits give low values",1.01
same,normalized growth,"S. cerevisiae deletion strains, locus YOR290C, strain snf2, hits give low values",1.02
same,normalized growth,"S. cerevisiae deletion strains, locus YOR316C, strain cot1, hits give low values",1.01
same,normalized growth,"S. cerevisiae deletion strains, locus YPL051W, strain arl3, hits give low values",0.992
same,normalized growth,"S. cerevisiae deletion strains, locus YPL078C, strain atp4, hits give low values",0.938
same,normalized growth,"S. cerevisiae deletion strains, locus YPL106C, strain sse1, hits give low values",1.1
same,normalized growth,"S. cerevisiae deletion strains, locus YPL240C, strain hsp82, hits give low values",1.02
same,normalized growth,"S. cerevisiae deletion strains, locus YPL256C, strain CLN2, hits give low values",0.968
same,normalized growth,"S. cerevisiae deletion strains, locus YPR119W, strain clb2, hits give low values",1
same,normalized growth,"S. cerevisiae deletion strains, locus YPR141C, strain kar3, hits give low values",1
same,normalized growth,"S. cerevisiae deletion strains, locus YPR163C, strain tif3, hits give low values",1
same,normalized growth,"S. cerevisiae deletion strains, locus YPR167C, strain met16, hits give low values",0.994
same,normalized growth,"S. cerevisiae deletion strains, strain wtn01, hits give low values",0.974
same,normalized growth,"S. cerevisiae strains, strain wild type, hits give low values",1.01
